Measurements reported in PubChem BioAssay AID2284324 (EPA ToxCast).
Inconclusive results are not listed. Active and inactive are the calls of the source. The calls were made as follows: active = hit-call score of the fitted dose curve at least 0.9, where 1 is the maximum; inconclusive = response in the unintended direction; inactive = score below 0.9.

Test system: Japanese medaka Glucocorticoid Receptor (GR), gene 101170451
Assay: ATG_jmGR_EcoTox2: Attagene TRANS-FACTORIAL EcoTox-2 HepG2 Assay for Japanese medaka Glucocorticoid Receptor (GR)
Method: ATG_EcoTox2 is a cell-based, multiplexed assay created by modifying the existing Attagene TRANS-FACTORIAL system to include a panel of nuclear receptors from some or all the following species: human (Homo sapiens), african clawed frog (Xenopus laevis), rainbow trout (Oncorhynchus mykiss), japanese medaka (Oryzias latipes), and zebrafish (Danio rerio). The ECOTOX2-FACTORIAL format uses HepG2, a human liver cell line, with measurements taken at 24 hours after chemical dosing in a 24-well plate. ATG_jmGR_EcoTox2 is one of 29 assay components calculated in the ATG_EcoTox2 assay. It is designed to make measurements of mRNA induction, a form of inducible reporter, as detected with fluorescence intensity signals by Reverse transcription polymerase chain reaction (RT-PCR) and Capillary electrophoresis technology.The assay endpoint ATG_jmGR_EcoTox2 was analyzed in the positive analysis fitting direction relative to DMSO as the negative control and baseline of activity. Using a type of inducible reporter, measures of mRNA for gain-of-signal activity can be used to understand the reporter gene at the transcription factor-level as they relate to the gene for glucocorticoid receptor. Furthermore, this assay endpoint can be referred to as a primary readout, because this assay has produced multiple assay endpoints where this one serves a reporter gene function. […]

| Compound | outcome |
| --- | --- |
| O=P(Oc1ccccc1)(Oc1ccccc1)Oc1ccccc1 | inactive |
| CCCCOCN(C(=O)CCl)c1c(CC)cccc1CC | inactive |
